# Key:
# Experiment in all cases: DAPPL (digital affinity profiling via proximity ligation, sequencing); 10 mM Tris-HCl pH 7.5, 50 mM NaCl, 1 mM DTT, 4% glycerol, room temperature, 30 min; GST-TFs on glutathione beads, 16-mer random dsDNA library, 0.1% formaldehyde crosslink after washing; high values mean tight binding
# FLI1 = biological target: T1, FLI1 (Homo sapiens, UniProt Q01543 1-452); conditions: protein: recombinant; tags: N-terminal GST; dsDNA, one strand shown
# T1 sequence: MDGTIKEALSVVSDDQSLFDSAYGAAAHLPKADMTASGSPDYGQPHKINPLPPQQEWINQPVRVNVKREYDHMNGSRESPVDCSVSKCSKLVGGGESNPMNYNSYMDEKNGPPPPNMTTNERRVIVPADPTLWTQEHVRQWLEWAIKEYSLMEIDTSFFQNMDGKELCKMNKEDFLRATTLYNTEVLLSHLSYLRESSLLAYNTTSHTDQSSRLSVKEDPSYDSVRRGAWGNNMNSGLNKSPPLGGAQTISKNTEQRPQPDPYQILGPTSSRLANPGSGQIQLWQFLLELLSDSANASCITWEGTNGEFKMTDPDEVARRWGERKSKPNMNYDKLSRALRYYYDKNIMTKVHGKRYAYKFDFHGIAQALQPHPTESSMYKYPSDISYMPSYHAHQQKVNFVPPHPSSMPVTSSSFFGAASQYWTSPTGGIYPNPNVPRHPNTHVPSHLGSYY
# Procedure, shortened: (§1)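 Sequencing on an Illumina NextSeq500 followed washing, crosslinking with 0.1% formaldehyde, proximity ligation (BsaI/T4 ligase, 1 h, 37 °C) and PCR amplification of pools that had been incubated for 30 min at room temperature with 200 nmole of a random double-stranded 16-mer DNA library in Tris/NaCl/DTT/glycerol buffer. Each pool held DNA-barcoded human transcription factors, expressed in yeast as GST fusions and captured on glutathione beads, plus a tag-only sample. Binding signal is a hexamer's read frequency for a factor divided by its frequency in the tag-only sample.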
# ELK1 = biological target: T2, ELK1 (Homo sapiens, UniProt P19419 1-428); conditions: protein: recombinant; tags: N-terminal GST; dsDNA, one strand shown
# T2 sequence: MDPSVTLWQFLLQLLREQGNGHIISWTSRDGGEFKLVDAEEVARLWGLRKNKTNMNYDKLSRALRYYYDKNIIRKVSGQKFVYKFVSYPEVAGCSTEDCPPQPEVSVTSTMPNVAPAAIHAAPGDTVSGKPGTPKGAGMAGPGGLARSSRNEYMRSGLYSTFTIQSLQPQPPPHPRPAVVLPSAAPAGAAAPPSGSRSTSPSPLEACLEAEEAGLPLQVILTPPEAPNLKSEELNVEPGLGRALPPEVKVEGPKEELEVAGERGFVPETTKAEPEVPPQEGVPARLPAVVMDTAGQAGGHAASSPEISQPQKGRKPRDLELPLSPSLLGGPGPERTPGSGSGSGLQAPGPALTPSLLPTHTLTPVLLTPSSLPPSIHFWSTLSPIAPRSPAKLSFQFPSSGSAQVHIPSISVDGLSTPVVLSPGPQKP
# Procedure, shortened: as §1
# GABPA = biological target: T3, GABPA (Homo sapiens, UniProt Q06546 1-454); conditions: protein: recombinant; tags: N-terminal GST; dsDNA, one strand shown
# T3 sequence: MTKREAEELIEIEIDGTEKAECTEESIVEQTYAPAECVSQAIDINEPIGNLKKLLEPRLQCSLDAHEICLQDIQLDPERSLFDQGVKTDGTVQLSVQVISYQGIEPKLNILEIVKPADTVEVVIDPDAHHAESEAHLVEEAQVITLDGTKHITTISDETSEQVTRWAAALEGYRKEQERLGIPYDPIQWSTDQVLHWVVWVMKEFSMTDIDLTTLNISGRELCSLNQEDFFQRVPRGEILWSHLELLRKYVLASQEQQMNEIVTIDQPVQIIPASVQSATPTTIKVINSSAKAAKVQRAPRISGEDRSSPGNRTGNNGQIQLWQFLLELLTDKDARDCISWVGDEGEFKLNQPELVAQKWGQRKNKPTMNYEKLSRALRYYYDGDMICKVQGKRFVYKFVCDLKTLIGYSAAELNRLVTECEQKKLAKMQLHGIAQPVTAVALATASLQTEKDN
# Procedure, shortened: as §1
# ERG = biological target: T4, ERG (Homo sapiens, UniProt P11308 1-479); conditions: protein: recombinant; tags: N-terminal GST; dsDNA, one strand shown
# T4 sequence: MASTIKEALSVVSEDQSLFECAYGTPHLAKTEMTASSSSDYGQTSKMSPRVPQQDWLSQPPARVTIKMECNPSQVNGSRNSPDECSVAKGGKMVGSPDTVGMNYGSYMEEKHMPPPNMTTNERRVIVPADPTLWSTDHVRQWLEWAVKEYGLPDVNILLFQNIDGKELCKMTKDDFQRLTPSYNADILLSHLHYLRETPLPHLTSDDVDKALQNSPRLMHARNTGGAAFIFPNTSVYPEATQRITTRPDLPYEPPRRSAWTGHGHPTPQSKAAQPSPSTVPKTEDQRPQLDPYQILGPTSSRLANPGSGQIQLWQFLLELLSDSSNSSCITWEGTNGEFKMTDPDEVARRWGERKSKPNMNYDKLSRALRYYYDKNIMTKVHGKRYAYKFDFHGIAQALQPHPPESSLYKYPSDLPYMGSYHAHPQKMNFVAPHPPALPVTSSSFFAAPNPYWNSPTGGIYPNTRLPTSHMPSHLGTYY
# Procedure, shortened: as §1
# ELF1 = ELF1 (Homo sapiens, UniProt P32519 1-619); conditions: protein: recombinant; tags: N-terminal GST; dsDNA, one strand shown
# Chain of ELF1 (P32519 whole entry): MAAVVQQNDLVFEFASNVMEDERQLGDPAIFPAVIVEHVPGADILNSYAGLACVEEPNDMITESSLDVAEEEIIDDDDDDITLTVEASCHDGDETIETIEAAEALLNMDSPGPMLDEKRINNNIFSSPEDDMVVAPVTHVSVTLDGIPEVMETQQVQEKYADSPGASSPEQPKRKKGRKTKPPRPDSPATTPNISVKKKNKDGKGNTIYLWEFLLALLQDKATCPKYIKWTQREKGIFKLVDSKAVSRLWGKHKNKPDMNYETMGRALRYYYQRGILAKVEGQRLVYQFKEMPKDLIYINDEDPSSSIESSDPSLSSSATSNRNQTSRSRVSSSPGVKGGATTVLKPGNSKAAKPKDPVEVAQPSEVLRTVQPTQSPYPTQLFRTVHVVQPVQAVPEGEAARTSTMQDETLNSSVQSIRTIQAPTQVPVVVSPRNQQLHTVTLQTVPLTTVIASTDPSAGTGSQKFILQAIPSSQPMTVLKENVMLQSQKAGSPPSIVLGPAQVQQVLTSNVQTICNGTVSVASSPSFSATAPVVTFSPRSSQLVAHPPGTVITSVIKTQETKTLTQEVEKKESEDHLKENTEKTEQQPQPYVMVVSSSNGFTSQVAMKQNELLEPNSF
# Procedure, shortened: as §1
# EHF = biological target: T5, EHF (Homo sapiens, UniProt Q9NZC4 1-300); conditions: protein: recombinant; tags: N-terminal GST; dsDNA, one strand shown
# T5 sequence: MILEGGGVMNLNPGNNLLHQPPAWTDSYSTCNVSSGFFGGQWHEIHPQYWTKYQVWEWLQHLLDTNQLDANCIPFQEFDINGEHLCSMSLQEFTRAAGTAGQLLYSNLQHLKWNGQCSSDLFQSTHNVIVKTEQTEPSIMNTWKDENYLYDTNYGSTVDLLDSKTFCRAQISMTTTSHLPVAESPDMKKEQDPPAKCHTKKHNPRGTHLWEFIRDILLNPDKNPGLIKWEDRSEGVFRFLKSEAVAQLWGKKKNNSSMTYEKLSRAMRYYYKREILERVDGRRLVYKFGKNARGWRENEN
# Procedure, shortened: as §1
# SPI1 = SPI1 (Homo sapiens, UniProt P17947 1-270); conditions: protein: recombinant; tags: N-terminal GST; dsDNA, one strand shown
# Procedure, shortened: as §1
# SPIB = SPIB (Homo sapiens, UniProt Q01892 1-262); conditions: protein: recombinant; tags: N-terminal GST; dsDNA, one strand shown
# Chain of SPIB (Q01892 whole entry): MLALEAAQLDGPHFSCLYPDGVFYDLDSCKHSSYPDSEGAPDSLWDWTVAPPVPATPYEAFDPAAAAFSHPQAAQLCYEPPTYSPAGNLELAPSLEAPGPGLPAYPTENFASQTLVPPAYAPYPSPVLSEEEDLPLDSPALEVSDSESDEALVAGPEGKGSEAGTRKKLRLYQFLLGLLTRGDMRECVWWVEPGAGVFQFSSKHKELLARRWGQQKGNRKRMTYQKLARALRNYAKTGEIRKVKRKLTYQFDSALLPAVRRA
# Procedure, shortened: as §1
# ELK3 = biological target: T6, ELK3 (Homo sapiens, UniProt P41970 1-407); conditions: protein: recombinant; tags: N-terminal GST; dsDNA, one strand shown
# T6 sequence: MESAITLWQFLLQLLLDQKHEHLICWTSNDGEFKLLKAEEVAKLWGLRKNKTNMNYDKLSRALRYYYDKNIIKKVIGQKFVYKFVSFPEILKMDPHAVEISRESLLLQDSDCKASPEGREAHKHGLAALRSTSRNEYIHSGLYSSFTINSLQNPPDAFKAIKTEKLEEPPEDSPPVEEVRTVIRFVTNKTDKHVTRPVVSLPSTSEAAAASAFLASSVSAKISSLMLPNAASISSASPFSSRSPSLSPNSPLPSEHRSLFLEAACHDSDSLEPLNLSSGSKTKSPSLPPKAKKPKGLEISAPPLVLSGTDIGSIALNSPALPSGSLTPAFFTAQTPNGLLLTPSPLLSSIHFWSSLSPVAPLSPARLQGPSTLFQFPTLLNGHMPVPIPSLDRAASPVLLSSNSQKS
# Procedure, shortened: as §1
# FEV = biological target: T7, FEV (Homo sapiens, UniProt Q99581 1-238); conditions: protein: recombinant; tags: N-terminal GST; dsDNA, one strand shown
# T7 sequence: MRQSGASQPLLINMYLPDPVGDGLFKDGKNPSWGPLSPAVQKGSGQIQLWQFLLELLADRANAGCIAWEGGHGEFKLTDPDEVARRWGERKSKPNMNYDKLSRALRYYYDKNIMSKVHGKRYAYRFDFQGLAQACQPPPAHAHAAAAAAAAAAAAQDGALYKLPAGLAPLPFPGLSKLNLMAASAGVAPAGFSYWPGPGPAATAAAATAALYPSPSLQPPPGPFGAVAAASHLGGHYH
# Procedure, shortened: as §1
# ETV5 = ETV5 (Homo sapiens, UniProt P41161 1-510); conditions: protein: recombinant; tags: N-terminal GST; dsDNA, one strand shown
# Chain of ETV5 (P41161 whole entry): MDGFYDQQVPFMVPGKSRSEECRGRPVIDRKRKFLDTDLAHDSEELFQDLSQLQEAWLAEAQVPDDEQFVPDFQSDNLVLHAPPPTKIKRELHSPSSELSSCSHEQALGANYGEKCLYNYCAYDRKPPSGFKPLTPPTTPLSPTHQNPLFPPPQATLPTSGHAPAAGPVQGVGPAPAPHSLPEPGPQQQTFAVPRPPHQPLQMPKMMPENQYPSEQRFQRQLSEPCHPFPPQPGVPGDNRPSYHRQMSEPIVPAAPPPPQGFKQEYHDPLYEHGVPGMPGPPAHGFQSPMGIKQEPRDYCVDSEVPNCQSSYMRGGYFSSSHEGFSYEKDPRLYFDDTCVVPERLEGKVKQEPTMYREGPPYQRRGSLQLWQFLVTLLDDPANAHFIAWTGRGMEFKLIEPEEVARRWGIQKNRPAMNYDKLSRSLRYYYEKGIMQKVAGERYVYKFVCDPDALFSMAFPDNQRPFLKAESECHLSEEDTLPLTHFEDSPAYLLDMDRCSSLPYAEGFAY
# Procedure, shortened: as §1
# HSF1 = HSF1 (Homo sapiens, UniProt Q00613 1-529); conditions: protein: recombinant; tags: N-terminal GST; chain copies: 3; dsDNA, one strand shown
# Chain of HSF1 (Q00613 whole entry): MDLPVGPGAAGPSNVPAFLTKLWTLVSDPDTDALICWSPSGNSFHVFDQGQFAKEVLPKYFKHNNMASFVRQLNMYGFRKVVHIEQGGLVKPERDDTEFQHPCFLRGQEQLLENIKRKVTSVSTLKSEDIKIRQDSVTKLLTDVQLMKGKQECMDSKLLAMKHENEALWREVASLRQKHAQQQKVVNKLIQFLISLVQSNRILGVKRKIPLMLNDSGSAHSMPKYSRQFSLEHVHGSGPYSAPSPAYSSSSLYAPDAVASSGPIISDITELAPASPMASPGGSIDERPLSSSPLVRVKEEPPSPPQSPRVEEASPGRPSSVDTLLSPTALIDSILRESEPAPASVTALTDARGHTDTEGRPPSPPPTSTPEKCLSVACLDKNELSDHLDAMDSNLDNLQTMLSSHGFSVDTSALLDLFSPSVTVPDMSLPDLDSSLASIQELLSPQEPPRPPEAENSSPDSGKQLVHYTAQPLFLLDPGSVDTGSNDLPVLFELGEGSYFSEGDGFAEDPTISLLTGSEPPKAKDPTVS
# Procedure, shortened: as §1
# SPIC = biological target: T8, SPIC (Homo sapiens, UniProt Q8N5J4 1-248); conditions: protein: recombinant; tags: N-terminal GST; dsDNA, one strand shown
# T8 sequence: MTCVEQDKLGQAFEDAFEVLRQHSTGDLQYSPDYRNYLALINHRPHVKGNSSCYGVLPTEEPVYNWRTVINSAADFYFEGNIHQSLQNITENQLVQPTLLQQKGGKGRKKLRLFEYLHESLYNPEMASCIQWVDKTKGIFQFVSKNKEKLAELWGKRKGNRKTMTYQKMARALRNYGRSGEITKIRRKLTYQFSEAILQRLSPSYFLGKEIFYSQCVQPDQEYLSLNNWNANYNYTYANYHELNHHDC
# Procedure, shortened: as §1
# ELF4 = ELF4 (Homo sapiens, UniProt Q99607 1-663); conditions: protein: recombinant; tags: N-terminal GST; dsDNA, one strand shown
# Chain of ELF4 (Q99607 whole entry): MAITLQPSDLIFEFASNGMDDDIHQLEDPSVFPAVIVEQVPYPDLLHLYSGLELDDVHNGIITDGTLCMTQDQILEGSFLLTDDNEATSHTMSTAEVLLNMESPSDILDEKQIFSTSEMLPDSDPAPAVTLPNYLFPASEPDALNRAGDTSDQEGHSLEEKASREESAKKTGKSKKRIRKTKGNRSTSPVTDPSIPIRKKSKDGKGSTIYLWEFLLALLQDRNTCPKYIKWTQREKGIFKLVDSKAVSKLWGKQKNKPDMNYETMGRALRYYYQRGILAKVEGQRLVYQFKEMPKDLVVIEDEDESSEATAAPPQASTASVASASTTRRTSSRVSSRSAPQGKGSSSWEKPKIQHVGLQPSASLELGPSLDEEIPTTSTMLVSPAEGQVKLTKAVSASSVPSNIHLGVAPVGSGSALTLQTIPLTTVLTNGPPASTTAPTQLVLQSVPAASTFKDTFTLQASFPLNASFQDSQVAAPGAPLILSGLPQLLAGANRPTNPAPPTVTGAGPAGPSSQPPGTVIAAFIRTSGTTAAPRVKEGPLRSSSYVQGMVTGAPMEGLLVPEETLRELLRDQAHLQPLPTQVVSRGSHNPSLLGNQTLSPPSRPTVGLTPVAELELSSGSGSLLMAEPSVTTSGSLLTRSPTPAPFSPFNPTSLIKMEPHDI
# Procedure, shortened: as §1
# ELK4 = biological target: T9, ELK4 (Homo sapiens, UniProt P28324-2 1-405); conditions: protein: recombinant; tags: N-terminal GST; dsDNA, one strand shown
# T9 sequence: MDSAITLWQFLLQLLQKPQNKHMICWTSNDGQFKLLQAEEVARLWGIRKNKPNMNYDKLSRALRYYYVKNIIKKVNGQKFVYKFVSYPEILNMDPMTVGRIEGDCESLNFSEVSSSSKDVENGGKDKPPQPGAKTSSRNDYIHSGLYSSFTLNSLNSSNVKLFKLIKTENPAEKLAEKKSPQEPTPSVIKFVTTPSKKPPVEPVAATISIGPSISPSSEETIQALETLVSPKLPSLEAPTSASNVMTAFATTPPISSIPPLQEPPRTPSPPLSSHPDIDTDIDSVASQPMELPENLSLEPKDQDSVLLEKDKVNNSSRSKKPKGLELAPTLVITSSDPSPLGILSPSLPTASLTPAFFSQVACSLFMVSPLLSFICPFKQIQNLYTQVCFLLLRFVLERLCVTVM
# Procedure, shortened: as §1
# ETV2 = biological target: T10, ETV2 (Homo sapiens, UniProt O00321 1-342); conditions: protein: recombinant; tags: N-terminal GST; dsDNA, one strand shown
# T10 sequence: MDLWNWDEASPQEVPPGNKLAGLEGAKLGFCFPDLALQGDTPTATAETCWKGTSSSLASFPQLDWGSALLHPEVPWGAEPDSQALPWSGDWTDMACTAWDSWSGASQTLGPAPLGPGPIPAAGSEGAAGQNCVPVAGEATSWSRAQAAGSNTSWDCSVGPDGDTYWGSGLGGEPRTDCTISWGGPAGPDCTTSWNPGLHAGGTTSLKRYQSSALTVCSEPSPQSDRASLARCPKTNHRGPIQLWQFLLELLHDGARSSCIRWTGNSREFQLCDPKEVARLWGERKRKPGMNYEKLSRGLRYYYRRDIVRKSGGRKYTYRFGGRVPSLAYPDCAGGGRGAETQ
# Procedure, shortened: as §1
# ELF3 = biological target: T11, ELF3 (Homo sapiens, UniProt P78545 1-371); conditions: protein: recombinant; tags: N-terminal GST; dsDNA, one strand shown
# T11 sequence: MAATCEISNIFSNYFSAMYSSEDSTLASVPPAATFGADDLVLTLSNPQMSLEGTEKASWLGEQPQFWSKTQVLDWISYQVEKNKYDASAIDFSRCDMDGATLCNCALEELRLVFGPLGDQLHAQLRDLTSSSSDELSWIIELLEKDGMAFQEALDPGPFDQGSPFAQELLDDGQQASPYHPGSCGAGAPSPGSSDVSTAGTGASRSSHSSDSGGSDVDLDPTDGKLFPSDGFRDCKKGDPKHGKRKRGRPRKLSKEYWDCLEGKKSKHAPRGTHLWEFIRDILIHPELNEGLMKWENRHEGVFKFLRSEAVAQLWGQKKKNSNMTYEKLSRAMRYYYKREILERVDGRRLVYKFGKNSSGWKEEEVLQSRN
# Procedure, shortened: as §1
# CRX = CRX (Homo sapiens, UniProt O43186 1-299); conditions: protein: recombinant; tags: N-terminal GST; dsDNA, one strand shown
# Chain of CRX (O43186 whole entry): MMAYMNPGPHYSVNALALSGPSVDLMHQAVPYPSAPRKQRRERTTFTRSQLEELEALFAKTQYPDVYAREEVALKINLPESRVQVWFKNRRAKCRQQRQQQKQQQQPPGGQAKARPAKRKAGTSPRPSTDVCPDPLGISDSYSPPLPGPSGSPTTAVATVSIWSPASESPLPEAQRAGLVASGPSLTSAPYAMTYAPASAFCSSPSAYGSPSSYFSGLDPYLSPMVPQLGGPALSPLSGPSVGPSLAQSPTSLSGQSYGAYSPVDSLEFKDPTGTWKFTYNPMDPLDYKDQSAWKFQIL
# Procedure, shortened: as §1
# ETV1 = ETV1 (Homo sapiens, UniProt P50549 1-477); conditions: protein: recombinant; tags: N-terminal GST; dsDNA, one strand shown
# Chain of ETV1 (P50549 whole entry): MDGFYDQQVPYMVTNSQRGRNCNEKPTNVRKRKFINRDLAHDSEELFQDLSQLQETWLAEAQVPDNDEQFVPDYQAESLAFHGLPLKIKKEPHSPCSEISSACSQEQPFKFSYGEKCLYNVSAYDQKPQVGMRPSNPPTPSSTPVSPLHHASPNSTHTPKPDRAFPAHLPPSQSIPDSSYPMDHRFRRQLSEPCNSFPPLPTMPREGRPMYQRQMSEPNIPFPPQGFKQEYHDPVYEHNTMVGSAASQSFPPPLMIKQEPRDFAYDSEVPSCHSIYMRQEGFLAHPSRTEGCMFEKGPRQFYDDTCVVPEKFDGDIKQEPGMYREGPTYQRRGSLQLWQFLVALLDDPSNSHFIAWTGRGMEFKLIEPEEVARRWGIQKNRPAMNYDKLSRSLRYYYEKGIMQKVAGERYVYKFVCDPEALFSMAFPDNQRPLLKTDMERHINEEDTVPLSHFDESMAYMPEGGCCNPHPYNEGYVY
# Procedure, shortened: as §1
sequence,measurement,setting,value
ATCTAA,binding signal,FLI1,"1.21 fold enrichment (6-mer frequency, TF over GST control)"
same,binding signal,ELK1,"1.24 fold enrichment (6-mer frequency, TF over GST control)"
same,binding signal,GABPA,"1.23 fold enrichment (6-mer frequency, TF over GST control)"
same,binding signal,ERG,"1.17 fold enrichment (6-mer frequency, TF over GST control)"
same,binding signal,ELF1,"1.23 fold enrichment (6-mer frequency, TF over GST control)"
same,binding signal,EHF,"1.23 fold enrichment (6-mer frequency, TF over GST control)"
same,binding signal,SPI1,"1.13 fold enrichment (6-mer frequency, TF over GST control)"
same,binding signal,SPIB,"1.21 fold enrichment (6-mer frequency, TF over GST control)"
same,binding signal,ELK3,"1.16 fold enrichment (6-mer frequency, TF over GST control)"
same,binding signal,FEV,"1.14 fold enrichment (6-mer frequency, TF over GST control)"
same,binding signal,ETV5,"1.15 fold enrichment (6-mer frequency, TF over GST control)"
same,binding signal,HSF1,"1.49 fold enrichment (6-mer frequency, TF over GST control)"
same,binding signal,SPIC,"1.13 fold enrichment (6-mer frequency, TF over GST control)"
same,binding signal,ELF4,"1.23 fold enrichment (6-mer frequency, TF over GST control)"
same,binding signal,ELK4,"1.24 fold enrichment (6-mer frequency, TF over GST control)"
same,binding signal,ETV2,"1.22 fold enrichment (6-mer frequency, TF over GST control)"
same,binding signal,ELF3,"1.12 fold enrichment (6-mer frequency, TF over GST control)"
same,binding signal,CRX,"1.83 fold enrichment (6-mer frequency, TF over GST control)"
same,binding signal,ETV1,"1.16 fold enrichment (6-mer frequency, TF over GST control)"

# From publication PMC7862700, “An all-to-all approach to the identification of sequence-specific readers for epigenetic DNA modifications on cytosine”
